# Laboratory results as given in the supplement of paper PMC3484114.
# ± gives the standard deviation.
# System: OVCAR-3-derived ovarian cancer stem-like cells (spheroids)
# Experiment: cell growth relative to untreated control; higher = more growth (less inhibition)
# Conditions: 2.29 µM; 96 h
# In short: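 After trypsin dissociation, OVCAR-3 spheroid-derived stem-like cells were placed in ultra-low attachment 96-well plates at 50,000 cells/mL in stem cell medium and preincubated for 24 h. Treatment at 2.29 uM followed for 96 h at 37°C, 5% CO2, with 4 replicate wells per compound. A 4 h TOX8 resazurin fluorescence read (ex 560/em 590 nm) gave viability, from which percent growth relative to untreated wells was derived after blank subtraction and Grubbs outlier removal.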
row,SMILES,cell growth
1,C[C@@H]1C[C@H]2CC[C@H](O2)[C@H](C)C(=O)O[C@@H](C)C[C@@H]2CC[C@@H](O2)[C@@H](C)C(=O)O[C@H](C)C[C@H]2CC[C@H](O2)[C@H](C)C(=O)O[C@@H](C)C[C@@H]2CC[C@@H](O2)[C@@H](C)C(=O)O1,31.3 ± 6%
2,COc1cc([C@@H]2c3cc4c(c(O)c3C[C@H]3COC(=O)[C@@H]32)OCO4)cc(OC)c1O,20.4 ± 5.8%
3,O=C1N[C@@H]2C(=C[C@H](O)[C@@H](O)[C@H]2O)c2cc3c(cc21)OCO3,31.7 ± 7.1%
4,O=C([O][Hg][CH2]C1COC([CH2][Hg][O]C(=O)c2ccccc2)CO1)c1ccccc1 (configuration not stated),69.9 ± 76%
5,COc1cc2c(c3oc4cccc(O)c4c(=O)c13)[C@@H]1C=CO[C@@H]1O2,112 ± 22%
6,COC(=O)[C@@]12OC[C@]34[C@H]([C@@H](O)[C@@H]1O)[C@@]1(C)CC(=O)C(O)=C(C)[C@@H]1C[C@H]3OC(=O)[C@H](OC(=O)/C=C(\C)C(C)C)[C@@H]24,6.1 ± 4.4%
7,O=C1N[C@@H]2C(=C[C@H](O)[C@@H](O)[C@H]2O)c2cc3c(c(O)c21)OCO3,111 ± 17%
8,NCCCNCCSP(=O)(O)O,99.4 ± 12%
9,CCC(=O)OC1CCn2c1nc1c2C(=O)C(C)=C(N2CC2)C1=O (configuration not stated),130 ± 34%
10,CC[C@](C)(O)C(=O)O[C@H]1C(=O)O[C@@H]2C[C@H]3C(C)=C[C@H](O)[C@@H](O)[C@]3(C)[C@H]3[C@@]4(O)OC[C@]32[C@@H]1[C@@H](C)[C@H]4O,138 ± 54%
11,CC1=C(N2CC2)C(=O)c2nc3n(c2C1=O)CCC3OC(=O)CCl (configuration not stated),65.2 ± 6.7%
12,C[n+]1cc2cc(O)c(O)cc2c2ccc3cc(O)c(O)cc3c21.c1ccncc1,91.8 ± 23%
